Data from ChEMBL document CHEMBL3988442, “University of Dundee, Small-Polar-MMV Screening Library” (2021).
For part of these data: Results with a measured potency or affinity are listed apart.

What was measured:
Parameters in all cases: scale not given: direction of the effect not stated beside the values
[1] = target: Protein translocase subunit SecA (Escherichia coli (strain K12)) (UniProt P10408); test: Assay to Identify E. coli SecA ATPase Inhibitors; format: functional; details: 30 µM
[2] = target: T1, Ubiquitin-activating enzyme e1, putative (Leishmania donovani (strain BPK282A1)) (UniProt E9BSI1); test: Leishmania donovani Ubiquitin Activating Enzyme (LdE1); format: functional; details: 30 µM
T1 sequence (whole entry): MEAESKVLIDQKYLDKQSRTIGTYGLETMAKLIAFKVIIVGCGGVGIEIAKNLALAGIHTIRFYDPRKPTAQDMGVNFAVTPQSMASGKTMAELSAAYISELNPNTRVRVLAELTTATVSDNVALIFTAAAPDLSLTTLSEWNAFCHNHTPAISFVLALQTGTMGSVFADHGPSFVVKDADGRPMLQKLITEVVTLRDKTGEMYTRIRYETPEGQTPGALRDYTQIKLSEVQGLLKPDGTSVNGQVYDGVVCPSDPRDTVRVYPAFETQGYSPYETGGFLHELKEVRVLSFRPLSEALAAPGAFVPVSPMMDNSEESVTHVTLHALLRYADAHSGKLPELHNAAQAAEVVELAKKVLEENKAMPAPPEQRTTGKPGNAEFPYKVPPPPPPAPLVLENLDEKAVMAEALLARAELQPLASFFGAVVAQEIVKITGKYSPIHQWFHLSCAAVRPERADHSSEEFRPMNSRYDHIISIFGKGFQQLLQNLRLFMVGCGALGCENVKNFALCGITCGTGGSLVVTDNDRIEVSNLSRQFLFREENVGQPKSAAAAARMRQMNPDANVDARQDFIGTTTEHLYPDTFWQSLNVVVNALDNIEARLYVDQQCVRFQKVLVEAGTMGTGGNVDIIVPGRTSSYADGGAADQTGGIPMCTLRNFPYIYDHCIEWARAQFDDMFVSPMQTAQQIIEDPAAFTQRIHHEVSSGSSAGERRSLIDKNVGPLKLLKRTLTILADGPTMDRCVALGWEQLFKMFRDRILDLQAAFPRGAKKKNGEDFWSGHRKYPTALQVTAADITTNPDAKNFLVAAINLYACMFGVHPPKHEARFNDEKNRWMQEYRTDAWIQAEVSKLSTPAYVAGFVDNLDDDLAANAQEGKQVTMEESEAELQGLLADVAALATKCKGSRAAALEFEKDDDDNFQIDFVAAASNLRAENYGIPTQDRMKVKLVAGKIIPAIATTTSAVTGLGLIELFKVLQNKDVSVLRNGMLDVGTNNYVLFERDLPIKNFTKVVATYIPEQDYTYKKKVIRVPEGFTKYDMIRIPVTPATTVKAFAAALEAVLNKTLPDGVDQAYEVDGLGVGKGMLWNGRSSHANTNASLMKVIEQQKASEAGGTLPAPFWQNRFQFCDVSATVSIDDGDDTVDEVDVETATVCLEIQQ

[3] = target: Sialic acid-binding Ig-like lectin 9 (Homo sapiens) (UniProt Q9Y336); test: Hs-Siglec9 ALPHAscreen SOP 20170721; details: 10 µM
Sialic acid-binding Ig-like lectin 9 (Homo sapiens), sequence (Q9Y336 whole entry): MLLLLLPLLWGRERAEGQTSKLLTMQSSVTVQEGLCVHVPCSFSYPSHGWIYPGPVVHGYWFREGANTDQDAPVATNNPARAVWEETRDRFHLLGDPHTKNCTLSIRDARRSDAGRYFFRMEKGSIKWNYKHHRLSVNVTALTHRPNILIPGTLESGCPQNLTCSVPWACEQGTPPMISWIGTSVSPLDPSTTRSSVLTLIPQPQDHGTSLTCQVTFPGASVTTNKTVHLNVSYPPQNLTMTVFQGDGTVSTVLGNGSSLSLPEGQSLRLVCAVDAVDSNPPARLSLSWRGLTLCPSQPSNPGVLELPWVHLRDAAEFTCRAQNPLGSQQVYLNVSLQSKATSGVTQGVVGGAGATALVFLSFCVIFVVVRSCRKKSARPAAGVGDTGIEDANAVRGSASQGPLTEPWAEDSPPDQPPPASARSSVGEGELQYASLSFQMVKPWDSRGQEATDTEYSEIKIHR

Trypanosoma cruzi = test: Trypanosoma cruzi phosphomannomutase and mannose-1-phosphate guanylyltransferase assay; format: functional; details: 10 µM
[4] = target: T2, Arginase-2, mitochondrial (Homo sapiens) (UniProt P78540); test: in vitro enzyme assay to detect the production of urea directly proportional to the activity of Arginase II; format: functional; details: 33.3 µM; further: in the data most compounds retested in dose-response had high values
T2 sequence (whole entry): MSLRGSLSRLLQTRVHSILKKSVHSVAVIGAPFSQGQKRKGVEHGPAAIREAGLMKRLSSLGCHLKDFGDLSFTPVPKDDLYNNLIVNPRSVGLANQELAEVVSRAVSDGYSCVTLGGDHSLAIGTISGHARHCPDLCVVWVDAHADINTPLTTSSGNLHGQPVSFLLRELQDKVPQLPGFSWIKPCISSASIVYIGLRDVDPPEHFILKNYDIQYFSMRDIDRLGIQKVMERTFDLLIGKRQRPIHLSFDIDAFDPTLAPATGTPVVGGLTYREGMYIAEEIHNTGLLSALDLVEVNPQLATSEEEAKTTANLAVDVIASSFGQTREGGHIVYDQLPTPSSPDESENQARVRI

[5] = target: T3, Proteasome subunit beta (Trypanosoma cruzi) (UniProt O96673); test: Trypanosoma cruzi proteasome chymotrypsin-like activity (TcProtChymo) assay.; further: in the data most compounds retested in dose-response had high values; format: functional; details: 9.37 µM
T3 sequence (whole entry): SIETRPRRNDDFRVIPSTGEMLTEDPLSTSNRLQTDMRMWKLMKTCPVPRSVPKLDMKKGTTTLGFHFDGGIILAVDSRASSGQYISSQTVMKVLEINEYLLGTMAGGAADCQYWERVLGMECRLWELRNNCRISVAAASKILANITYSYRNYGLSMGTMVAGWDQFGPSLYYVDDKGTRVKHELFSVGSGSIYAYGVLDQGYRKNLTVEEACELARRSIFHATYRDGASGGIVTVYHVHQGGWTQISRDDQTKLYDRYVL

Homo sapiens = species on record: Homo sapiens; test: To identify inhibition of the IFN signalling (Jak-Stat) pathway via expression of an eGFP reporter gene under the control of an IFN-stimulated response element (ISRE) containing MxA promoter.; format: functional; details: 30 µM
[6] = target: T4, Tyrosyl-tRNA synthetase, putative (Trypanosoma cruzi (strain CL Brener)) (UniProt Q4DSP6); test: Trypanosoma cruzi tyrosyl tRNA synthetase (TcYRS) _High Tyrosine SOP; format: functional; details: 30 µM; further: in the data most compounds retested in dose-response had high values
T4 sequence (whole entry): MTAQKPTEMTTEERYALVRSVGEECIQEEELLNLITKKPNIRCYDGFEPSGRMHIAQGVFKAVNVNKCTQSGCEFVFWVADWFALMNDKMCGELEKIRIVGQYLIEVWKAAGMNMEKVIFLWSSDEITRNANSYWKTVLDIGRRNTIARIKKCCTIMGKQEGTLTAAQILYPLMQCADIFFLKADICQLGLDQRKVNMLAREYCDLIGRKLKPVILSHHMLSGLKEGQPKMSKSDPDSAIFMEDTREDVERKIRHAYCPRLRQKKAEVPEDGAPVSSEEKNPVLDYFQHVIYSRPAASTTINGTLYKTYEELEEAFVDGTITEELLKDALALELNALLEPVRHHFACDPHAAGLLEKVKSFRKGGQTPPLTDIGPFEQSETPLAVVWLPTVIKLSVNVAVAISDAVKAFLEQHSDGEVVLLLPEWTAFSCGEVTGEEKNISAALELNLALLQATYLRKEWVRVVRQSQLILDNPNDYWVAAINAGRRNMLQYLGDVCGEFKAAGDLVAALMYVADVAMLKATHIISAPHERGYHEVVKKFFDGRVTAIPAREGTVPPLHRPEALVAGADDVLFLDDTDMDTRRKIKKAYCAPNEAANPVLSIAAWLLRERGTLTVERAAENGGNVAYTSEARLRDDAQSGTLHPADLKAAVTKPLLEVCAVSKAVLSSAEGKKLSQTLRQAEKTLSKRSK

[7] = target: T4, Tyrosyl-tRNA synthetase, putative (Trypanosoma cruzi (strain CL Brener)); test: Trypanosoma cruzi tyrosyl tRNA synthetase (TcYRS) SOP; format: functional; details: 30 µM
[8] = target: Chromo domain-containing protein 1 (Saccharomyces cerevisiae (strain ATCC 204508 / S288c) (Baker's yeast)) (UniProt P32657); test: ScCHD-1 Enzyme Inhibition Assay; format: functional; details: 30 µM; further: in the data most compounds retested in dose-response had high values
Chromo domain-containing protein 1 (Saccharomyces cerevisiae (strain ATCC 204508 / S288c) (Baker's yeast)), sequence (P32657 whole entry, the tested form may be a part): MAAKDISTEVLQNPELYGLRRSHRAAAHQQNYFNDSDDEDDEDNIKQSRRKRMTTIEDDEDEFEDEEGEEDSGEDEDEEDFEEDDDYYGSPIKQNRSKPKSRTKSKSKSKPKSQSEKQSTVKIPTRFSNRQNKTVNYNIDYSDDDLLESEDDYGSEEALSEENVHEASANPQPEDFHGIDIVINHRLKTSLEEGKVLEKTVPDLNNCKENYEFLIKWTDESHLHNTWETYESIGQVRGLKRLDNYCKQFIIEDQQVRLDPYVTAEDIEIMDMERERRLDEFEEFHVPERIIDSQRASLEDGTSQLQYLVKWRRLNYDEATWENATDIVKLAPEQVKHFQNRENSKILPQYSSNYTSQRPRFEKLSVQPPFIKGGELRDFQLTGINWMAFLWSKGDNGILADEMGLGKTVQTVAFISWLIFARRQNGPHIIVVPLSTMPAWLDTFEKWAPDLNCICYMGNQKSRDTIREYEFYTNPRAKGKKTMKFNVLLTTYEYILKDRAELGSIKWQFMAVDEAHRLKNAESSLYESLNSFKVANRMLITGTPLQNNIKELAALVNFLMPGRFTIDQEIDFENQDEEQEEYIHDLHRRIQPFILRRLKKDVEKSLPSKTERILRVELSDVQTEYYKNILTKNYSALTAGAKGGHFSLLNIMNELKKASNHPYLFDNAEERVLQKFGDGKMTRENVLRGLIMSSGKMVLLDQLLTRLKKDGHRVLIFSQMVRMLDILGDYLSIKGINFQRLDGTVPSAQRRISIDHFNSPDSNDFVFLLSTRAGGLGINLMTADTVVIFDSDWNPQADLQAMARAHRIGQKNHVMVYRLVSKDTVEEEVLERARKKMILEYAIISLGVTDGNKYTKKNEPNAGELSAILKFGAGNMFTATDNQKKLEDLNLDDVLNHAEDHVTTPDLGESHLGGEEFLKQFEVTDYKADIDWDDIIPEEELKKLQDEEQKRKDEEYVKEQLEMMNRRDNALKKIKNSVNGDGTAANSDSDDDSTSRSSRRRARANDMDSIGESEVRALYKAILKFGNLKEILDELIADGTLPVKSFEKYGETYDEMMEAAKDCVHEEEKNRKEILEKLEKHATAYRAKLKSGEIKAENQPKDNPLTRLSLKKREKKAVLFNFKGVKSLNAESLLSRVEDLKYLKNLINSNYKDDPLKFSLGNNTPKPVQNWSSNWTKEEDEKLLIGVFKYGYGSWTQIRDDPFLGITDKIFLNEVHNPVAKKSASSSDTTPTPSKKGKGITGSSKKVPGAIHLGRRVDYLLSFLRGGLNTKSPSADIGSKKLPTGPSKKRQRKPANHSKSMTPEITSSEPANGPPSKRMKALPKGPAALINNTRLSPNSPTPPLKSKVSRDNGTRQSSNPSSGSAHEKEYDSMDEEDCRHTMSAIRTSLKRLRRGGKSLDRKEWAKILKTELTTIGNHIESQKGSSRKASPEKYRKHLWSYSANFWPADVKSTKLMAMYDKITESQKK

Protein translocase subunit SecA (Escherichia coli (strain K12)), sequence (P10408 whole entry): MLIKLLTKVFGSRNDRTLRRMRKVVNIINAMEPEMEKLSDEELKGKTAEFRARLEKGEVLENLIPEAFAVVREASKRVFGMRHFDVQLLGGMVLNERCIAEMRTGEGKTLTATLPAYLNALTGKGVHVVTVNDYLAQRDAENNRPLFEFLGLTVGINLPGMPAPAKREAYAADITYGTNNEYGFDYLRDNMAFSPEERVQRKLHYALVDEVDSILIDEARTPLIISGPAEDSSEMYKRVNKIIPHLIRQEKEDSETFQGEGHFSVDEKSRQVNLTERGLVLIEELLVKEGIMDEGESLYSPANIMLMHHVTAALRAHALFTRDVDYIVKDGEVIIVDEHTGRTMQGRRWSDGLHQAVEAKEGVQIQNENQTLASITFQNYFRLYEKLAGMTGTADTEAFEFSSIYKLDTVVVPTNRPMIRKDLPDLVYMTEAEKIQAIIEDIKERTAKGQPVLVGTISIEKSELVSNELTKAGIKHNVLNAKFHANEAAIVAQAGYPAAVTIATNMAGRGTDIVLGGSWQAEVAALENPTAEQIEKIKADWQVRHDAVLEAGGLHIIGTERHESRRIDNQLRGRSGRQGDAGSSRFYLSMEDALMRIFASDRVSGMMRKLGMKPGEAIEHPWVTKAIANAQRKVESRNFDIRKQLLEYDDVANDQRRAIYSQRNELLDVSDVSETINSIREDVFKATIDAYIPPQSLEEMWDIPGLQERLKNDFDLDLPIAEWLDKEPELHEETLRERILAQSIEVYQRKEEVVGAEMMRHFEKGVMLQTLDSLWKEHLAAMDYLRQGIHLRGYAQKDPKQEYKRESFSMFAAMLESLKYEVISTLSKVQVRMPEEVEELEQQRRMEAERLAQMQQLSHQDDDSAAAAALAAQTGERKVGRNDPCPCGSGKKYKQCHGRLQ

Row | Compound | Percent Effect [1] | Percent Effect [2] | Percent Effect [3] | Percent Effect (Trypanosoma cruzi) | Percent Effect [4] | Percent Effect [5] | Percent Effect (Homo sapiens) | Percent Effect [6] | Percent Effect [7] | Percent Effect [8]
1 | CCOC1CCCN(C(=O)c2sccc2-n2cnnn2)C1 (stereo not given) | -1.7% | 20.5% | -9.12% | 8.73% | -1.23% | 13.1% | 21.5% | 8.13% | 22.9% | -4.42%
2 | O=C(NC[C@]1(O)CN(Cc2ccccc2F)C[C@H]1O)c1ccccn1 | -1.11% | 12% | -1.14% | -2.37% | 1.33% | 10.5% | 6.15% | 4.23% | 15% | -24.1%
3 | CCc1[nH]ncc1C(=O)N1CCCC(n2nc(C)nc2C)C1 (stereo not given) | -6.31% | 2.56% | -8.9% | 11.9% | -1.23% | 2.82% | 7.13% | 0.478% | 8.43% | -10.4%
4 | CC(C(=O)N1CCCC1)N1CCC(c2nccn2Cc2cscn2)CC1 (stereo not given) | -2.34% | 0% | 12.9% | -3.4% | 5.94% | 13% | 3.46% | 6.92% | 12.2% | -3.89%
5 | Cc1ncoc1C(=O)N1CCn2c(COCC3CC3)cnc2C1C (stereo not given) | -6.41% | 9.09% | -3.19% | 0.487% | -0.81% | 10.2% | -4.92% | 7.89% | 12.8% | -2.4%
6 | COCc1nc(C(=O)N2CCCC(n3cccn3)C2)cs1 (stereo not given) | -1.77% | 13% | 6.57% | -4.29% | 2.25% | 8.6% | -4.23% | 2.94% | 16.5% | -6.38%
7 | CCC1c2ccsc2CCN1C(=O)NCc1cc[nH]n1 (stereo not given) | -7.17% | 7.69% | -4.75% | -4.79% | 0% | 7.25% | 21.4% | 2.39% | 6.02% | -1.84%
8 | O=C(NCCCNc1ccccc1)c1scnc1Cl | -4.57% | 13.3% | -2.42% | -3.61% | 0.444% | 8.06% | 24.4% | 3.68% | 12.8% | -10.6%
9 | CN(Cc1ccco1)[C@@H]1CN(Cc2ccc(F)cc2)C[C@@H]2CCCO[C@@H]21 | -5.51% | 9.09% | -4.8% | -5.16% | -6.48% | 15.4% | -5.78% | 3.68% | 12.8% | -3.55%
10 | Cc1ncc(-c2ccnc(N3CCN(C)CC3)n2)c(-c2cccnc2)n1 | -1.44% | 8% | -2.21% | -9.24% | -39.9% | 8.57% | 8.85% | 4.74% | -2.56% | -12.5%
11 | Cc1c(CN2CCCC(c3[nH]ncc3S(C)(=O)=O)C2)cnn1C (stereo not given) | -2.55% | 22.7% | -0.226% | 3.94% | -5.75% | 12.5% | 11.7% | 3.17% | 17.5% | -24.1%
12 | Cc1cnn(CC2CCCN2CC(=O)Nc2cc(C(C)(C)C)no2)c1 (stereo not given) | -3.74% | 13% | 2.37% | 3.73% | -0.615% | 6.84% | 2.79% | 7.84% | 28.2% | -8.5%
